High-throughput results (PubChem BioAssay)
cytoskel mod – modifiers of F-actin cytoskeleton organization, primary screen, imaging, HUVEC, phalloidin staining, high-content imaging; inhibition, % at 2 µM; hit rate 0.18% among 91,000; AID 836, 2007; HUVEC TNFa F-actin phalloidin imaging;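 active means inhibition above the batch mean plus 3 SD and confirmed as a hit by visual image inspection, cut at about 30% in these data, passing the limit was not always enough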
CYP2C19 inh – blockers of cytochrome P450 2C19 activity – biochemical, luminescence, ADME assay, primary screen | P33261 | CYP2C19 Supersomes, luciferin-H EGE luminescence, 30 min | inhibition, % at 5 µM | hit rate 21% among 96,000 | AID 778, 2007;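 active means CYP2C19 inhibition above a set limit at 5 µM in the primary screen, cut at about 50% in these data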;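 further: plate controls were negative control wells for no effect and 2.5 mM tranylcypromine positive control for full effect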
CYP2C19 activ – human CYP2C19 activators, primary screen, biochemical, luminescence | activation factor at 5 µM | recombinant CYP2C19, luciferin-H EGE luminescence; stronger effect = higher value; 0 = fully inhibited enzyme, 1 = untreated enzyme | AID 1025, 2008 | 96,000 tested, under 10 active;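 active means activation factor of at least 2 at 5 µM in the primary screen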;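 further: 0 = wells with 2.5 mM tranylcypromine and 1 = vehicle-only wells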
E-sel TNF inh – E-selectin induction blockers in HUVEC – imaging, immunofluorescence, high content, primary screen; HUVEC TNFa-induced E-selectin immunofluorescence; inhibition, % at 2 µM; hit rate 0.71% among 120,000; AID 1246, 2008;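 active means inhibition above the batch mean plus 3 SD, and confirmed as a hit on visual image review, cut at about 43% in these data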;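 further: 0% = TNF-stimulated DMSO wells and 100% = unstimulated control wells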
CYP2C9 act – human CYP2C9 activators, primary screen, biochemical, luminescence; Cytochrome P450 2C9 (Homo sapiens), P11712; recombinant CYP2C9, luciferin-H conversion; stronger effect = higher value; factor 1 = untreated enzyme, 0 = blocked; activation factor at 5 µM; hit rate 1.4% among 96,000;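 active means activation factor of 2 or more for CYP2C9 at a 5 µM dose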;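 further: 0 = sulfaphenazole-blocked wells and 1 = vehicle-only wells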
Target sequence (P11712 whole entry, looked up): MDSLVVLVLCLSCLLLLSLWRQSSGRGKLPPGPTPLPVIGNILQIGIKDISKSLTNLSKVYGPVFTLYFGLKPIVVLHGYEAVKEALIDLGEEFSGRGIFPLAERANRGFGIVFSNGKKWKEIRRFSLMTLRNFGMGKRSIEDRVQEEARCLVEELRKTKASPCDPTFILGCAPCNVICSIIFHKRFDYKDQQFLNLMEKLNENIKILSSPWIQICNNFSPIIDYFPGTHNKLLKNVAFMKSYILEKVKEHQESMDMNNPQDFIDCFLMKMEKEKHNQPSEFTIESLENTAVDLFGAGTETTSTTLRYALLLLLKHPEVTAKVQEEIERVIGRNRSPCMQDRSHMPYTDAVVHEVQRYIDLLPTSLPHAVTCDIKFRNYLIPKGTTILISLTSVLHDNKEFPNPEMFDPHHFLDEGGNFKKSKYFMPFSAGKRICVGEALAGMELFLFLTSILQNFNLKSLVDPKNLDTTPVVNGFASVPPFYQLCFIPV
CYP2C9 inhib – blockers of cytochrome P450 2C9 activity – biochemical, luminescence, ADME assay, primary screen; CYP2C9 Supersomes, luciferin-H conversion; inhibition, % at 5 µM; hit rate 20% among 96,000; AID 777, 2007;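 active means blocking of liver enzyme CYP2C9 beyond about 50% at 5 µM, limit read from the data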
* marks the source's active call; other numbers are inactive results. This is a sample that favours compounds with a hit; in the whole collection about 22% have one here.

What do the screens show for `CCC(C(=O)Nc1cc(C)nn1-c1nc(C)cc(C)n1)c1ccccc1` (stereo not given)?
cytoskel mod: 23; CYP2C19 inh: 14; CYP2C19 activ: 0.9; CYP2C9 act: 0.7; CYP2C9 inhib: 34

What do the screens show for `CCN(CC(=O)NCc1ccc(F)cc1)CC(O)COCc1cccc(OC)c1` (stereo not given)?
cytoskel mod: -10; CYP2C19 inh: 67*; CYP2C19 activ: 0.3; E-sel TNF inh: -24; CYP2C9 act: 0.3; CYP2C9 inhib: 67*

Results for O=C(CSc1nc2ccccc2[nH]1)c1ccc(Cl)s1 ?
cytoskel mod: -10; CYP2C19 inh: 98*; CYP2C19 activ: 0; E-sel TNF inh: -2; CYP2C9 act: 0.1; CYP2C9 inhib: 92*

How did C/C(N)=C(/C#N)C(=O)CSc1nnc(Cc2ccccc2F)n1N do in these assays?
cytoskel mod: 1; CYP2C19 inh: 42; CYP2C19 activ: 0.6; CYP2C9 act: 1; CYP2C9 inhib: -2

Results for O=S(=O)(c1cccc(-c2nnc(SCc3nc4ccccc4s3)o2)c1)N1CCOCC1 ?
cytoskel mod: -17; CYP2C19 inh: 51*; CYP2C19 activ: 0.5; E-sel TNF inh: -37; CYP2C9 act: 0.5; CYP2C9 inhib: 50

How did OCC(CO)(CO)n1cnnn1 do in these assays?
cytoskel mod: 7; CYP2C19 inh: 5; CYP2C19 activ: 0.9; E-sel TNF inh: -11; CYP2C9 act: 0.8; CYP2C9 inhib: 23

Results for COc1ccc(N2CCN(C(=S)Nc3cccc(C)c3C)CC2)cc1 ?
cytoskel mod: 4; CYP2C19 inh: -5; CYP2C19 activ: 1; E-sel TNF inh: 1; CYP2C9 act: 1.1; CYP2C9 inhib: -9

Results for COC(=O)c1cccc(NC(=O)CCCOc2ccccc2)c1 ?
cytoskel mod: 13; CYP2C19 inh: 80*; CYP2C19 activ: 0.2; E-sel TNF inh: 4; CYP2C9 act: 0.4; CYP2C9 inhib: 59*

What do the screens show for `COc1cccc(NC(=O)CSc2nnc(-c3cccc(OC(C)C)c3)n2N)c1`?
cytoskel mod: -50; CYP2C19 inh: 42; CYP2C19 activ: 0.6; E-sel TNF inh: -8; CYP2C9 act: 0.2; CYP2C9 inhib: 76*

Results for COc1ccc(-c2csc(/C(C#N)=C(\O)CSc3nccn3C)n2)cc1OC ?
cytoskel mod: 6; CYP2C19 inh: 19; CYP2C19 activ: 0.8; E-sel TNF inh: -38; CYP2C9 act: 0.3; CYP2C9 inhib: 69*

Results for CC(=O)c1cccc(NC(=O)CN2C(=O)C3C4C=CC(C4)C3C2=O)c1 (stereo not given) ?
cytoskel mod: 14; CYP2C19 inh: 95*; CYP2C19 activ: 0; E-sel TNF inh: 32; CYP2C9 act: 0.3; CYP2C9 inhib: 72*

What do the screens show for `Cc1c(Cl)ccc2c1NC(=O)C21NC(CCC(N)=O)[C@H]2C(=O)N(c3ccc(Cl)cc3)C(=O)[C@H]21` (stereo not given in full)?
cytoskel mod: -28; CYP2C19 inh: 57*; CYP2C19 activ: 0.4; CYP2C9 act: 0.3; CYP2C9 inhib: 70*

What do the screens show for `CN(C)c1ccc(N2CN=C3SCC(=O)N3C2)cc1`?
cytoskel mod: 16; CYP2C19 inh: 13; CYP2C19 activ: 0.9; E-sel TNF inh: -24; CYP2C9 act: 0.9; CYP2C9 inhib: 10

Results for O=C(CCNS(=O)(=O)c1cccs1)NCc1cccs1 ?
cytoskel mod: 11; CYP2C19 inh: 47; CYP2C19 activ: 0.5; CYP2C9 act: 0.8; CYP2C9 inhib: 18

How did COC(=O)c1cccc(NC(=O)Cc2ccc(OC)cc2)c1C do in these assays?
cytoskel mod: -4; CYP2C19 inh: 92*; CYP2C19 activ: 0.1; E-sel TNF inh: -13; CYP2C9 act: 0.3; CYP2C9 inhib: 67*

How did CN(CC(=O)N1CCc2ccccc21)S(=O)(=O)c1cccs1 do in these assays?
cytoskel mod: 8; CYP2C19 inh: 89*; CYP2C19 activ: 0.1; E-sel TNF inh: -32; CYP2C9 act: 3*; CYP2C9 inhib: -199
